The structures appear in SMILES notation. Values joined by “and” are separate entries in the source; they are usually repeats but may differ in a detail not shown here. Equal values may be shown once. Inconclusive results are not listed. Active and inactive are the calls of the source. Unless noted, calls follow the shape of the dose curve; as a rule, active = well fitted curve in the direction sought with a large enough effect; inconclusive = small, poorly fitted or top-dose-only effect, or another doubt; inactive = no such curve, though single readings can be large; an effect the other way counts as inactive or inconclusive.

The values below come from PubChem BioAssay (NCATS).

Assay [1] addresses Arylsulfatase A (Homo sapiens) (UniProt P15289). Nature of the assay: qHTS screen for enhancers of Arylsulfatase A (ASA1): LOPAC Validation Assay (AID 720538). The settings on record: outcome: dose series up to 57.5 µM. A digest of the protocol: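 Read-out: fluorescence at Ex=525/Em=598 nm after 1N NaOH final stop. Patient fibroblasts carrying ASA-I179S had 48h compound exposure, then 14h room-temperature pNCS hydrolysis (0.5mM final) in lysis buffer. Signal increase = enhanced activity.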
(In general: qHTS replaces the single test concentration by a dilution series.)

Assay [2] is described as follows: qHTS for compounds that reverse cellular toxicity of Amyloid beta (A-beta) peptide in yeast: LOPAC Validation Assay (AID 720559).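 Also: plate controls were DMSO for no effect and equimolar ferric chloride plus clioquinol rescue for full effect.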 A digest of the protocol: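 OD600 growth readout after 48 hr at 30 C; A-beta-toxic yeast plus pinned compounds in medium. Normalization: DMSO = negative, equimolar FeCl3 + clioquinol = positive.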
The nature of assay [3]: qHTS for Activators of Parkin Expression: LOPAC Validation Assay (NLuc Reporter) (AID 720572). The gist of the method:
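NLuc signal, read 10 min after reagent and following a prior FLuc read, is normalized to DMSO (0) and positive controls (100%). Cells: neuronal Parkin-promoter coincidence reporter line; compounds tested 7-point, 24 h, 37 C, 5% CO2.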

Assay [4] in a line: qHTS for Activators of Parkin Expression: LOPAC Validation Assay (FLuc Reporter) (AID 720573). A digest of the protocol:
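FLuc luminescence read-out from a neuronal line expressing a Parkin-promoter-driven coincidence reporter. Cells treated 24 h at 37 C, 5% CO2 with compounds at 7 concentrations; signal increase normalized to DMSO and positive control.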

In assay [5] the target is T1, Hexokinase-4 (Homo sapiens) + Glucokinase regulatory protein (Homo sapiens) (UniProt P35557+Q14397). Nature of the assay: qHTS assay for inhibitors of recombinant human GCK-GKRP interaction: Diaphorase-coupled assay (AID 743205). The gist of the method:
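Resorufin fluorescence (525/590 nm), read each minute over 30 min, reports GCK activity coupled via G6PDH and diaphorase. Reaction: 10 nM GST-GCK, 10 nM FLAG-GKRP, 5 mM glucose, 0.4 mM ATP, 0.15 mM NADP+, 0.1 mM resazurin.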

The target in assay [6] is T1, Hexokinase-4 (Homo sapiens) + Glucokinase regulatory protein (Homo sapiens). Nature of the assay: qHTS assay for inhibitors of recombinant human GCK-GKRP interaction: ADP-Glo assay (AID 743206).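 Also: plate controls were DMSO plus enzyme for no effect and no enzyme for full effect.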 The gist of the method:
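Pin-transferred compounds meet a 15 nM GST-GCK/15 nM FLAG-GKRP/2 uM S6P mix (dispense concentrations). ATP is then added to 0.4 mM final with 5 mM glucose, and the reaction runs 60 min at room temperature. ADP is quantified luminescently.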

Assay [7] shares this target. The experiment in a line: qHTS assay for inhibitors of recombinant human GCK-GKRP interaction: HTRF assay (AID 743207).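 Also: 0% = DMSO with GCK present and -100% = DMSO wells lacking GCK.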 The gist of the method: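 HTRF read-out (ex 320 nm; 615/665 nm emission) after 60 min RT equilibration of 5 nM GST-GCK, 5 nM FLAG-GKRP, 2 uM S6P, compound and anti-FLAG/anti-GST detection antibodies; signal normalized between DMSO wells with and without GCK.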

Assay [8] is described as follows: qHTS Assay for Identifying Gametocytocidal Compounds (AID 743244). Also: potency is read from the fitted curve at half-maximal effect.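 As to max response: % is scaled to controls: 0 for no effect and ±100 for the full control effect; actives lower the fluorescent signal which means gametocytes are killed.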 To be noted: P. falciparum 3D7 stage III-V gametocytes, alamarBlue, 72 h; max response: stronger effect = lower value. A digest of the protocol: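 A resazurin-based viability read-out was applied to mature P. falciparum gametocytes: 72 h compound treatment, then 24 h dye incubation, with falling fluorescence signalling gametocytocidal effect.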

Assay [9] in a line: qHTS profiling of the MIPE4 collection as inhibitors of Plasmodium falciparum (3D7) proliferation (AID 743344; call rule not given here;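 also: scaled between DMSO vehicle wells and 0.29 µM artemisinin as full inhibition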). The settings on record: P. falciparum 3D7 in erythrocytes, SYBR Green DNA fluorescence, 72 h; at 28.5 µM (top of the series) unless noted. The gist of the method: (§1)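 Parasite DNA was quantified by SYBR Green I fluorescence (ex 485, em 535 nm) after overnight lysis in saponin/Triton buffer at room temperature. Cultures at 0.3% parasitemia and 2.5% hematocrit were first exposed to compound for 72 h at 37 C; signals were normalised to artemisinin (0.29 uM) and vehicle wells.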

The nature of assay [10]: qHTS profiling of the MIPE4 collection as inhibitors of Plasmodium falciparum (DD2) proliferation (AID 743345; call rule not given here). To be noted: P. falciparum Dd2 in erythrocytes, SYBR Green DNA, 72 h; at 28.5 µM (top of the series) unless noted. The gist of the method:
as §1

Assay [11] is described as follows: qHTS profiling of the MIPE4 collection as inhibitors of Plasmodium falciparum (DD2) proliferation (Rep 2) (AID 743346; call rule not given here). The settings on record: P. falciparum Dd2 in erythrocytes, SYBR Green DNA, 72 h; at 28.5 µM (top of the series) unless noted. A digest of the protocol: as §1
Assay [12] in a line: qHTS profiling of the MIPE4 collection as inhibitors of Plasmodium falciparum (HB3) proliferation (AID 743347; call rule not given here;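 also: plate controls were DMSO vehicle wells for no effect and artemisinin wells for full effect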). To be noted: P. falciparum HB3 in erythrocytes, SYBR Green DNA, 72 h; at 28.5 µM (top of the series) unless noted. A digest of the protocol:
as §1

A short description of assay [13]: qHTS assay for small molecule agonists of the antioxidant response element (ARE) signaling pathway measured by Nrf2-dependant transcriptional activity (AID 720636; active = well fitted curve in the direction sought with a large enough effect in the repeat runs; an effect the other way counts as inactive or inconclusive;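 also: HepG2 cells with an ARE-driven luciferase reporter; % of control where 0% means no effect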). The gist of the method:
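First, ARE-luc HepG2 cells attached for 6 hr at 37 C in 1% dialyzed FBS medium. Next, compound or DMSO was added and incubated 16 hr. Finally, ONE-Glo reagent was added and luminescence measured after 30 min.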

Assay [14] can be described thus: qHTS assay for small molecule antagonists of the retinoid-related orphan receptor gamma (ROR-gamma) signaling pathway - cell viability counter screen (AID 720652; active = well fitted curve in the direction sought with a large enough effect in the repeat runs; an effect the other way counts as inactive or inconclusive;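 also: CHO reporter cells with doxycycline-induced ROR-gamma expression; compound exposure lasted 16 hr before ATP read; % is scaled to controls: 0 for no effect and ±100 for the full control effect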). A digest of the protocol: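 Steps: seed CHO cells bearing TET-inducible ROR and ROR response element-luciferase; rest 5 hr at 37 C; add compound, then doxycycline; incubate 16 hr; add CellTiter-Glo and read luminescence as ATP-based viability.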

The nature of assay [15]: qHTS assay for small molecule agonists of the antioxidant response element (ARE) signaling pathway measured by Nrf2-dependant transcriptional activity - cell viability counter screen (AID 720653; active = well fitted curve in the direction sought with a large enough effect in the repeat runs; an effect the other way counts as inactive or inconclusive; also: % is scaled to controls: 0 for no effect and ±100 for the full control effect). To be noted: ARE-bla HepG2 viability, CellTiter-Glo ATP luminescence, 16 h; max response: stronger effect = lower value. The gist of the method:
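ARE-bla HepG2 cells treated with compounds for 16 h at 37C; this counter screen measures viability as intracellular ATP by CellTiter-Glo luminescence after 30 min at room temperature.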

A short description of assay [16]: qHTS assay for cell viability of HEK293 cells (AID 743288). Also: % is scaled to controls: 0 for no effect and ±100 for the full control effect; nearly all actives have a fitted effect of over 50% in size. The settings on record: ATP luminescence (CellTiter-Glo), 18 h; max response: stronger effect = lower value. A digest of the protocol: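 ATP luminescence (CellTiter-Glo) reports metabolically competent cell number after parental HEK293 cells, 2,000/well, were treated with DMSO-dissolved compounds for 18 h at 37 C; reagent incubation 30 min, room temperature.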

A short description of assay [17]: qHTS assay for cell viability of the p53RE-bla HCT-116 cell line (AID 743292). Also: % is scaled to controls: 0 for no effect and ±100 for the full control effect; nearly all actives have a fitted effect of over 55% in size. The gist of the method: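 Quantitative high-throughput format: compounds in DMSO were pinned onto p53RE-bla HCT-116 cells (4,000/well) and incubated 16 h at 37 C. Total intracellular ATP, read by CellTiter-Glo luminescence, reflects viable cell number.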

T1 sequence (P35557 whole entry, looked up): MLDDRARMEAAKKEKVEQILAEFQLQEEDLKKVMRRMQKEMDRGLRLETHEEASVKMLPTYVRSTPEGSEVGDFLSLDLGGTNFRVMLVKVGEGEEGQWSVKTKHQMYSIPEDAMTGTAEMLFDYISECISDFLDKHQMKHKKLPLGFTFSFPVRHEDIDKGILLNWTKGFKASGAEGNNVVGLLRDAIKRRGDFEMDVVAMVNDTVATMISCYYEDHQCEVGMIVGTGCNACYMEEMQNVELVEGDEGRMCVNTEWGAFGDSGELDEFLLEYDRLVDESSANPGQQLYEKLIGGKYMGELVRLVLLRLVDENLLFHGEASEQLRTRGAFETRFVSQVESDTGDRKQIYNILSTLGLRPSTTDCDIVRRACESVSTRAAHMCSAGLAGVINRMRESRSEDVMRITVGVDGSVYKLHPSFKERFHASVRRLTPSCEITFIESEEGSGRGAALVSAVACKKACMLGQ
T1 sequence (Q14397 whole entry, looked up): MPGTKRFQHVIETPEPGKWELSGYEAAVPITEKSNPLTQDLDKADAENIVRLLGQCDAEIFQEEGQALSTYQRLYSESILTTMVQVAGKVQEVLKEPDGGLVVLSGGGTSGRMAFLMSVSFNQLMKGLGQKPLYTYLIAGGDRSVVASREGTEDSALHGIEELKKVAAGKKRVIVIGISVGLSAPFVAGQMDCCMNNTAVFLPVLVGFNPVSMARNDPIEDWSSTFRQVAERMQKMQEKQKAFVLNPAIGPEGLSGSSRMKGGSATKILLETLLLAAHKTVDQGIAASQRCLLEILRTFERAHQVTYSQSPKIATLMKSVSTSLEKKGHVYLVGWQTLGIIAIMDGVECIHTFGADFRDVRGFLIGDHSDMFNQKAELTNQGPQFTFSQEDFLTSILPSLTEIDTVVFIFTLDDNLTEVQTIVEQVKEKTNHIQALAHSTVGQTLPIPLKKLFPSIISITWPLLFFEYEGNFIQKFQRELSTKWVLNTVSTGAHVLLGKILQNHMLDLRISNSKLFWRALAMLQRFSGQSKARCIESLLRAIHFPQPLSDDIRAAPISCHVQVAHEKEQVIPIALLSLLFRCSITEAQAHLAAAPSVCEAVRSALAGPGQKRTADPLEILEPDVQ
Arylsulfatase A (Homo sapiens), sequence (P15289 whole entry, looked up): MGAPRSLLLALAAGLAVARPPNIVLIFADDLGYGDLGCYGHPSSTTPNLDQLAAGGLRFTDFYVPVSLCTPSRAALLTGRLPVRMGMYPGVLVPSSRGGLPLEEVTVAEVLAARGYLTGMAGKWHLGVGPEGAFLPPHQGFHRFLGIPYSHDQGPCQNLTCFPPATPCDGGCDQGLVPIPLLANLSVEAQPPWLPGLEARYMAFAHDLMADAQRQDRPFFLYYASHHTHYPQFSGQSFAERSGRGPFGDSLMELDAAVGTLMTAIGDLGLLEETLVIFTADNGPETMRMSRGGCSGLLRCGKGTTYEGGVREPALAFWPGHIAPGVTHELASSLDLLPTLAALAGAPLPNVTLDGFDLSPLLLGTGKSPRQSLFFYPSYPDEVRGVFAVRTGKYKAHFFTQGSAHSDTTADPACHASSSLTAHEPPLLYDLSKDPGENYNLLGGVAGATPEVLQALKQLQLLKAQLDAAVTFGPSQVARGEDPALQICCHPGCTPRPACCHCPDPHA

For `NC(=O)c1cccc(N)c1`, the outcome in assay [1], in [2], in assay [3], in assay [4], in [5] and in assay [6] was inactive. Also, in [7], the result was inactive. Also, the max response in [8] is 25.5% (inactive). This molecule also gave a parasite growth, % of DMSO control in assay [9] of 96.3%. In [10], the parasite growth remaining, % of DMSO control (lower = more inhibition) is 95.5%. For the same molecule, the parasite growth, % of control (lower = inhibition) in assay [11] stood at 93.2%. Moreover, in [12], the growth, % of control amounted to 54.9%.

On to `N=C(N)c1ccc(OCCCCCOc2ccc(C(=N)N)cc2)cc1`, for which the result in assay [13] was inactive. Also, the Potency result in assay [14] and in [17] was “inactive” in each case. For the same molecule, the max response in assay [15] was -9.35% (inactive) and -16.5% (inactive); in assay [16] it was -23.8% (inactive) and -12.7% (inactive). In assay [8], the Potency is 6.31 µM (active). Also, the parasite growth, % of DMSO control in [9] is 5.02%. In assay [10], this molecule returned a parasite growth remaining, % of DMSO control (lower = more inhibition) of 6.09%. Further, the parasite growth, % of control (lower = inhibition) in assay [11] came to 15.7%. In assay [12], this molecule yielded a growth, % of control of 3.03%.

With `O=C(N[C@H](CO)[C@H](O)c1ccc([N+](=O)[O-])cc1)C(Cl)Cl`, in [13], the molecule was classed as inactive. Besides, the Potency entry in [14] and in assay [17] was “inactive” in each case. In addition, the max response in [15] was 3.1% (inactive) and 1.36% (inactive); in assay [8], -4.26% (inactive) and -6.91% (inactive); in [16], -6.51% (inactive) and -1.46% (inactive). Moreover, the parasite growth, % of DMSO control in assay [9] is 94.4%. The same molecule displayed a parasite growth remaining, % of DMSO control (lower = more inhibition) in [10] of 100%. The parasite growth, % of control (lower = inhibition) in assay [11] is 83.1%. Moreover, the growth, % of control in assay [12] came out at 105%.

Turning to `OCc1ccc(-c2nn(Cc3ccccc3)c3ccccc23)o1`, the result in assay [1], in [2], in assay [3], in [4], in assay [5] and in [6] was inactive. For the same molecule, the result in assay [7] was inactive. For the same molecule, the max response in [8] was -5.09% (inactive). Also, in assay [9], the parasite growth, % of DMSO control was 74.2%. Besides, the parasite growth remaining, % of DMSO control (lower = more inhibition) in assay [10] is 85%. Besides, the parasite growth, % of control (lower = inhibition) in assay [11] was determined as 73.7%. The same molecule came in with a growth, % of control in assay [12] of 21.8%.

As for `CCN(CC)CC#CCOC(=O)C(O)(c1ccccc1)C1CCCCC1` (centres undefined), the result in [1], in [2], in assay [3], in assay [4], in [5] and in assay [6] was inactive. For the same molecule, in [7], the result was inactive. Besides, the max response in [8] was -0.0303% (inactive) and 25.9% (inactive). Moreover, in assay [9], the parasite growth, % of DMSO control was determined as 14.3%. Further, the parasite growth remaining, % of DMSO control (lower = more inhibition) in [10] amounted to 58.4%. The molecule also returned a parasite growth, % of control (lower = inhibition) in assay [11] of 16.6%. In addition, the growth, % of control in assay [12] was 11.2%.

For the molecule `CC(C)NCC(O)c1ccc(NS(C)(=O)=O)cc1` (centres undefined), the outcome in assay [1], in assay [2], in [3], in assay [4], in assay [5] and in assay [6] was inactive. Moreover, in assay [7], the result was inactive. Further, the max response in assay [8] was -0.473% (inactive) and -8.06% (inactive) and 37.8% (inactive). Further, the parasite growth, % of DMSO control in [9] was determined as 44.4%. This molecule registered a parasite growth remaining, % of DMSO control (lower = more inhibition) in assay [10] of 94.6%. Moreover, in assay [11], the parasite growth, % of control (lower = inhibition) is 30.5%. The molecule also displayed a growth, % of control in assay [12] of 52.5%.

Regarding `Cc1cc(NS(=O)(=O)c2ccc(N)cc2)no1`, in assay [13], the molecule was called inactive. Besides, the Potency result in assay [14] and in [17] was “inactive” each time. Besides, the max response in [15] was 3.89% (inactive); in assay [8], -4.78% (inactive); in [16] it was -9.46% (inactive).
